ALOX12 inh: inhibitors of human 12S-lipoxygenase ALOX12; Potency, µM (doses to about 108 µM), for the others: top-dose activity change, negative = inhibition, usual class: inhibitors; 1.1% of 580,000 active; P18054; purified 12hLO, xylenol orange hydroperoxide absorbance; also: potency is read from the fitted curve at half-maximal effect; % is scaled to controls: 0 for no effect and ±100 for the full control effect
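Purified human 12hLO at 150 nM in 25 mM Hepes, 0.01% Triton X-100, pH 7.0, preincubated 15 min at room temperature with compound. Reaction started with 40 uM arachidonic acid, 30 min at room temperature. Hydroperoxide measured by Fe-xylenol orange, 573/405 nm absorbance ratio.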
LDHA block: blocks human lactate dehydrogenase A. P00338. 0.15% of 480,000 active. AID 1347041. purified LDHA, NADH/diaphorase-resazurin fluorescence; active compounds read low. activity change, % (values are at about 110 or 230 µM); in the data active = activity change below about -30%; inconclusive = mostly about -25% to -30%;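 also: plate controls were DMSO wells for no effect and wells without enzyme for full effect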
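Enzyme activity of human lactate dehydrogenase 5 (2 nM; 0.06 mM NADH, 0.2 mM pyruvate, 5 min, RT) is measured via a resazurin/diaphorase fluorescence readout of residual NADH.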
A549 tox: kills or reduces viability of A549 cells in Nrf2 counter-screen. 0.16% of 390,000 active. A549 ARE-Fluc cells, CellTiter-Fluor viability, 18-24 h. Potency, µM (top dose mostly 46 µM), for the others: top-dose activity change, negative = cytotoxicity, actives largely listed as inhibitors. AID 504648; also: potency is read from the fitted curve at half-maximal effect; % is scaled to controls: 0 for no effect and ±100 for the full control effect
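Cytotoxicity counterscreen: CellTiter-Fluor fluorescence was measured in A549 ARE_Fluc cells after 18-24 h of compound exposure in a concentration series. The subsequent BugLite luminescent read reports ARE-luciferase activity.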
ERG-DNA inh: ERG Ets/DNA interaction inhibition; P11308; fluorescence polarization, His-ERG Ets domain / labelled DNA; Potency, µM (doses to about 76.9 µM), for the others: top-dose FP activity, negative = inhibition, hits mostly inhibitors; 0.028% of 370,000 active; active = well fitted inhibition curve with a large enough effect in the polarisation, with a control signal flat; inconclusive = small, poorly fitted or top-dose-only effect, or effect the other way, or a change in a side signal; inactive = no such curve, though single readings can be large or run the other way; the % refers to the polarisation;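 also: polarization taken with two DNA probes labelled with fluorescein and Texas red; potency is read from the fitted curve at half-maximal effect; % of control where 0% means no effect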
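His-tagged ERG Ets domain (1 uM in the protein solution; 300mM KCl, 50mM Tris-HCl, 1mM EDTA, 1mM DTT, pH 7.5) received compound, then a probe mix of 5 nM fluorescein-DNA and 100nM Texas-615-DNA. Fluorescence polarization was read for both dyes.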
Nrf2 activator: activates Nrf2 signaling | AREc32 ARE-luciferase reporter (MCF7-derived line), luminescence, 24 h | Potency, µM (series often up to 46.1 µM), inactives show at the top dose activation, actives largely listed as activators | 0.31% of 410,000 active; also: potency is read from the fitted curve at half-maximal effect; % of control where 0% means no effect; nearly all actives have a fitted effect of over 65% in size
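ARE-driven firefly luciferase activity in AREc32 cells measured after a 24 hr compound exposure at 37 deg C, using Steady-Glo reagent and a 30 min room-temperature hold.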
Nrf2 block: inhibitors of Nrf2 signaling. AID 504444. Potency, µM (top dose mostly 46 µM), without a hit: at the highest dose activity change, negative = inhibition, actives largely listed as inhibitors. 2.1% of 360,000 active. A549 ARE-Fluc reporter, luciferase luminescence, 18-24 h; also: potency is read from the fitted curve at half-maximal effect; % is scaled to controls: 0 for no effect and ±100 for the full control effect; nearly all actives have a fitted effect of over 60% in size
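Cells were seeded and rested 2 h, then exposed to compounds for 18-24 h. CellTiter-Fluor was read first as a viability measure. BugLite was added 15 min before the final luminescent read of ARE-luciferase activity in A549 cells.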
* = called active by the depositor; ? = inconclusive; · = no result shown; [ ] = dose if it differs, or a comment. Compounds with a hit are over-represented: about 2.7% of the library has one in this group of screens. Unless noted, calls follow the shape of the dose curve; as a rule, active = well fitted curve in the direction sought with a large enough effect; inconclusive = small, poorly fitted or top-dose-only effect, or another doubt; inactive = no such curve, though single readings can be large; an effect the other way counts as inactive or inconclusive.

SMILES	ALOX12 inh	LDHA block	A549 tox	ERG-DNA inh	Nrf2 activator	Nrf2 block
Cc1ccc(SCC(=O)NCc2ccc(CS(N)(=O)=O)cc2)c(C)c1	?	-1	·	·	·	·
Cc1c(/C=N/NC(N)=O)c2ccccn2c1C(=O)c1ccc(F)cc1	-28%	-3	-21%	·	9%	?
Cn1c(=O)[nH]c(=O)c2c1nc(Cl)n2Cc1ccccc1	?	8	·	·	·	·
Cc1ccc(NC(=O)c2ccc(S(=O)(=O)NCc3ccco3)cc2)cc1	0%	-4	8%	5%	3%	?
O=C1c2ccccc2NC(c2csc(-c3ccc(Cl)cc3)n2)N1Cc1ccco1 (stereo not given)	?	2	·	·	·	·
CCCn1c(SCC(N)=O)nc2c1c(=O)[nH]c(=O)n2C	26%	14	·	·	·	·
Cc1ccc(O)c(C(=O)c2cc(C#N)c(=O)n(-c3ccccc3C(=O)O)c2)c1	?	-2	·	·	·	·
CC12CCC(=O)C=C1CCC1C2C(O)CC2(C)C(c3csc(N)n3)CCC12 (stereo not given)	?	-4	-3%	0%	7%	23µM*
COc1ccc(-c2cc(C(F)(F)F)n3nc(C(=O)N4CCCCC4)cc3n2)cc1OC	2%	-6	-19%	5%	0%	26µM*
Cc1ccc(OCc2nnc(SCc3ccc(C#N)cc3)n2-c2ccc(C)cc2)cc1	19%	9	?	-3%	5%	18µM*
O=C(Nc1cccc(S(=O)(=O)N2CCCCCC2)c1)c1n[nH]c(=O)c2ccccc12	-22%	-22	·	·	·	·
CCN(CC)CCCNc1oc(-c2ccccc2F)nc1C#N	-22%	-1	·	·	·	·
CCOC(=O)c1sc(NC(=O)c2ccc(S(=O)(=O)N3CCCCC3)cc2)nc1-c1ccccc1	0%	-5	-5%	3%	0%	23µM*
Nc1cc(Cc2ccccc2)ccc1O	5.6µM*	0	-7%	-3%	?	-6%
CCN(CC)CCn1c2ccccc2c(=O)c2c(O)ccc(O)c21	25µM*	31	-13%	10%	9%	3%
Cc1cc2oc(C(=O)Nc3ccccc3Cl)cc(=O)c2cc1C	-21%	-2	·	·	·	·
O=C(NCc1ccc(F)cc1)c1ccc(S(=O)(=O)Nc2cccc(C(F)(F)F)c2)cc1	?	-1	-5%	0%	0%	23µM*
O=[N+]([O-])c1cc([N+](=O)[O-])c2c(=Nc3ccccc3)n(-c3ccccc3)n(O)c2c1	0%	16	-22%	11%	14µM*	-11%
O=C(Cn1c(O)c(/C=C2\C=Nc3ccc(Br)cc32)sc1=O)N1CCCC1	-12%	-20	?	-7%	0%	?
CCOc1ccc(N=C2NN=C(c3cc(C)n(CC4CCCO4)c3C)CS2)cc1 (stereo not given)	40µM*	-7	2%	-10%	0%	?
CC1=C(C(N)=O)C(c2cccs2)n2nc(-c3cccc(C)c3)nc2N1 (stereo not given)	?	-1	-10%	-2%	0%	-1%
FC(F)(F)c1ccccc1N/N=C1/CCCc2ccccc21	?	-3	·	·	·	·
CC1=C[C@@H](CNCc2ccccc2)[C@H](C(C)C)C[C@H]1Cc1nc2c(C)cccc2[nH]1	63µM*	·	·	·	·	·
CC(C)(C)c1cc(CCC(=O)NCCc2ccccn2)cc(C(C)(C)C)c1O	-4%	-5	-3%	7%	0%	-18%
CC(C)OC(=O)NC(C)(C)COC(=O)Nc1cccc(Cl)c1	0%	-1	-26%	1%	2%	10µM*
SMILES	ALOX12 inh	LDHA block	A549 tox	ERG-DNA inh	Nrf2 activator	Nrf2 block
O=C(CSc1n[nH]c(-c2ccccc2)n1)c1cc(F)ccc1F	-20%	-4	·	·	·	·
Cc1ccc(NC(=O)COc2ccc(-c3nnco3)cc2)cc1S(=O)(=O)N1CCOCC1	-3%	0	1%	14%	0%	23µM*
Cc1ccc(CNC(=O)Nc2cccnc2)s1	23%	5	·	·	·	·
CCc1ccc(CN2CCCC(C(=O)Nc3ccccc3-c3ccc(OC)cc3)C2)o1 (stereo not given)	-1%	0	-6%	32µM*	3%	-1%
Cc1nc2ccccn2c1-c1csc(Nc2cccc(O)c2)n1	-10%	8	-10%	8%	15%	-2%
O=C(N/N=C/C(Br)=C/c1ccccc1)C1CC1	-12%	0	-3%	-4%	20µM*	?

Source: PubChem BioAssay
